We go through nine compounds from article PMC5540273 (PLoS ONE, 2017).

Among the test systems are PIKFYVE; PIM1; PIM2; PIM3; PIP5K1A; PIP5K1C; PIP5K2B.
Conditions in all cases: concentration: 1 μM, replicates: in singlicate; n = 1
The next test relates to T1, PIK4CB.
T1 construct: gene PI4KB

The subject of the next test is T2, PIP5K2C.
T2 construct: gene PIP4K2C

The next test deals with T3, PKAC-alpha.
T3 construct: gene PRKACA
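Further: KINOMEscan kinase panel screen.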

In the case of `CS(=O)(=O)Cc1ccc(Nc2nccc(-c3c(-c4cccc(NC(=O)C5CCCCC5)c4)nn4ncccc34)n2)cc1` [GSK350559], the “%Inh” value in the test on PIK4CB worked out at 45%; in the test with PIKFYVE, 2%; in the test on PIM1 it was 12%; in the test on PIM2 it was 10%; with PIM3, 17%; with PIP5K1A, 0%. Also, the “%Inh” value in the test on PIP5K1C worked out at 100%; in the test with PIP5K2B, 12%; with PIP5K2C it was 83%; in the test with PKAC-alpha, 31%.
With `Cn1cncc1C(=O)NC1CCN(c2ccnc(Nc3ccc(F)cc3)n2)C1` (stereo not drawn) [GSK1379717], the “%Inh” value turned out to be 26% in the test on PIK4CB; 0% with PIKFYVE; 15% in the test with PIM1; 0% in the test on PIM2; 0% with PIM3; 0% in the test with PIP5K1A. Besides, the “%Inh” value with PIP5K1C turned out to be 32%; with PIP5K2B, 0%; in the test on PIP5K2C, 20%; in the test with PKAC-alpha, 0%.
With `CC(C)c1ccc(O)cc1Nc1ccnc2ccc(C(F)(F)F)cc12` [GW482059], the “%Inh” value in the test on PIK4CB came to 45%; with PIKFYVE it was 1%; in the test on PIM1, 19%; with PIM2 it was 0%; in the test on PIM3, 0%; with PIP5K1A it was 0%. Further, the “%Inh” value in the test with PIP5K1C was 0%; with PIP5K2B, 7%; with PIP5K2C, 0%; in the test on PKAC-alpha, 0%.
As for `CN1c2ccc(-c3ccc(C(N)=O)cc3)cc2-c2[nH]ncc2S1(=O)=O`, the “%Inh” value in the test with PIK4CB is listed as 0%; in the test with PIKFYVE it was 4%; in the test with PIM1, 9%; in the test on PIM2 it was 0%; in the test with PIM3, 13%; with PIP5K1A it was 0%. The “%Inh” value in the test with PIP5K1C is given as 81%; in the test on PIP5K2B it was 6%; with PIP5K2C, 64%; in the test with PKAC-alpha, 13%.
`CNc1nc(-c2ccc3c(N)n[nH]c3c2)cc(N2C[C@@H](C(=O)NC3CCCCC3)OC[C@H]2C)n1` [GSK2375584]: the “%Inh” value with PIK4CB was determined as 0%; in the test on PIKFYVE it was 0%; in the test on PIM1, 11%; in the test with PIM2, 0%; in the test on PIM3, 0%; in the test on PIP5K1A, 34%. Moreover, the “%Inh” value with PIP5K1C came out at 54%; in the test on PIP5K2B, 21%; with PIP5K2C it was 27%; in the test with PKAC-alpha, 5%.
With `Cc1c(Cn2c(C)c(C)n3c(=O)cc(N4CCOCC4)nc23)cccc1C(F)(F)F` [GSK2328680], the “%Inh” value is 0% in the test with PIK4CB; 0% in the test with PIKFYVE; 1% with PIM1; 0% in the test on PIM2; 0% in the test on PIM3; 9% with PIP5K1A. Besides, the “%Inh” value in the test with PIP5K1C was 44%; in the test with PIP5K2B, 20%; in the test with PIP5K2C, 7%; in the test on PKAC-alpha, 0%.
Consider `Cc1ccccc1-c1cc(-c2c[nH]nc2-c2ccccn2)ccn1` [GW680061], for which the “%Inh” value in the test on PIK4CB is recorded as 0%; with PIKFYVE, 0%; with PIM1 it was 0%; in the test on PIM2 it was 0%; with PIM3, 0%; in the test with PIP5K1A, 12%. Besides, the “%Inh” value with PIP5K1C was determined as 39%; in the test on PIP5K2B it was 15%; in the test on PIP5K2C, 28%; in the test on PKAC-alpha, 0%.
For `CS(=O)(=O)CCNCc1nc(-c2ccc3ncnc(Nc4ccc5c(cnn5Cc5ccccc5)c4)c3c2)cs1.Cl.Cl` [GW569716], the “%Inh” value is on record as 59% in the test on PIK4CB; 0% in the test with PIKFYVE; 21% with PIM1; 0% with PIM2; 0% in the test on PIM3; 46% in the test with PIP5K1A. The “%Inh” value in the test on PIP5K1C is listed as 58%; in the test with PIP5K2B, 19%; with PIP5K2C it was 41%; in the test with PKAC-alpha it was 0%.
Regarding `COc1ccc(Nc2nccc(N3CCC(NC(=O)C(C)c4ccc(Cl)cc4)CC3)n2)cc1` (stereo not drawn) [GSK1379812], the “%Inh” value was determined as 11% in the test on PIK4CB; 0% in the test with PIKFYVE; 0% in the test on PIM1; 0% with PIM2; 2% with PIM3; 0% in the test with PIP5K1A. Besides, the “%Inh” value in the test on PIP5K1C is 29%; in the test on PIP5K2B, 63%; in the test with PIP5K2C, 9%; in the test on PKAC-alpha it was 17%.
